Screening results as filed in PubChem BioAssay.
Compounds with a hit are over-represented: about 0.49% of the library has one in this group of screens.
EPAC2 agonist = EPAC2 (human) agonism | Q8WZA2 | EPAC2 activation, biochemical qHTS; response scale: 100% = 6.5 mM cAMP response | Potency, µM (top dose mostly 154 µM), for the others: at the highest dose activation, most hits filed as activators | hit rate 0.079% among 360,000 | AID 720711; note: nearly all actives have a fitted effect of over 50% in size
Target sequence (Q8WZA2 whole entry, looked up): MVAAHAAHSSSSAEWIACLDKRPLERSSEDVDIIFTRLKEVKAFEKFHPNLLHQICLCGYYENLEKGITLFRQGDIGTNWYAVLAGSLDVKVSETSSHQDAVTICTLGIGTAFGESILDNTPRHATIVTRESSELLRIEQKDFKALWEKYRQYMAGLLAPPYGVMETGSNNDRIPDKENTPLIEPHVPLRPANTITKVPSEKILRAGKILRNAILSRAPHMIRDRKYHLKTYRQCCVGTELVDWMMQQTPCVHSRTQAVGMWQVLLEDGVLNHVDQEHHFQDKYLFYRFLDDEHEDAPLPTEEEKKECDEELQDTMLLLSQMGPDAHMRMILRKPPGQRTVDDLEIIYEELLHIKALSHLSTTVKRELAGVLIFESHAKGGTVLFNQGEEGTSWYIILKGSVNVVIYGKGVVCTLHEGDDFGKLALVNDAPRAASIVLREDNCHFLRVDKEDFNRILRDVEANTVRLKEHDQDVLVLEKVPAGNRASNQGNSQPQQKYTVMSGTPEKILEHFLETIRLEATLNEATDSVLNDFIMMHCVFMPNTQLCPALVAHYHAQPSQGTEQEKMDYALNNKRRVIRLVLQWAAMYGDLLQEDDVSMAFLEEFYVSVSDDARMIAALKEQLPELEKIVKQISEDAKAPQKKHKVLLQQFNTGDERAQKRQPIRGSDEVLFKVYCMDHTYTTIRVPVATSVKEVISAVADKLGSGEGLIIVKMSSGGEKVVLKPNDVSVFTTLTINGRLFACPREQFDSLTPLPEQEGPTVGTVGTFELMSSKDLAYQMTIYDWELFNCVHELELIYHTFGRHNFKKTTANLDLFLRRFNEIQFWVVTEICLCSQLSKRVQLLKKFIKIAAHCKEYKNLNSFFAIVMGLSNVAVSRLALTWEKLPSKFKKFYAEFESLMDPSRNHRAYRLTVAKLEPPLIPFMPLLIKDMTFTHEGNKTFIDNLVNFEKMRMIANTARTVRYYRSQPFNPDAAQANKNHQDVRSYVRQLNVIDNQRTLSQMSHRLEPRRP
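Setup: EPAC2 100 nM, labeled Rap1B complex 250 nM, free GDP 50 uM. Compound titrations pinned in, brief spin, 5 min room temperature incubation. Kinetic fluorescence read over 30 min, normalized to 6.5 mM cAMP.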
EPAC1 ag = activates human EPAC1 exchange factor | hit rate 0.073% among 360,000 | Potency, µM (top dose mostly 154 µM), for inactives: top-dose activation, actives largely listed as activators | O95398 | EPAC1 agonist qHTS, biochemical assay; response scale: 100% = response to 6.5 mM cAMP; note: nearly all actives have a fitted effect of over 60% in size
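Fluorescent GDP-exchange assay: 100 nM EPAC1 with 250 nM Rap1B preloaded with BODIPY-GDP and 50 uM GDP; compounds tested as concentration series, 5 min at room temperature, then read every 5 min for 30 min (ex 480/em 540 nm); normalized to 6.5 mM cAMP.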
EPAC1 antag = blocks human EPAC1 exchange factor. O95398. EPAC1 GEF assay, Rap1b-BODIPY-GDP exchange fluorescence. Potency, µM (doses to about 115 µM), for the others: top-dose activity change, negative = inhibition, most hits filed as inhibitors. hit rate 0.14% among 360,000;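 note: plate controls were vehicle for no effect and positive control for full effect; nearly all actives have a fitted effect of over 50% in size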
USP1 inh = blocks the human USP1/UAF1 deubiquitinase complex; O94782; recombinant USP1/UAF1, Ub-Rhodamine cleavage fluorescence; Potency, µM (series often up to 57.1 µM), for inactives: at the top dose activity change, negative = inhibition, most hits filed as inhibitors; hit rate 0.23% among 390,000; note: % is set by controls: 0 for no effect and ±100 for the full control effect; nearly all actives have a fitted effect of over 60% in size
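USP1/UAF1 complex at 1 nM was preincubated with compound for 15 min at room temperature, then Ub-Rho substrate (150nM final) was added. Fluorescence (480/540 nm) was read kinetically, 6 reads every 60 seconds.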
EPAC2 antagonist = EPAC2 (human) antagonism. Q8WZA2. EPAC2 GEF exchange of Rap1B-BODIPY-GDP, fluorescence. Potency, µM (top dose mostly 114 µM), without a hit: at the highest dose activity, negative = inhibition, hits mostly inhibitors. hit rate 0.18% among 360,000; note: % is set by controls: 0 for no effect and ±100 for the full control effect; nearly all actives have a fitted effect of over 45% in size
Active calls of the source: *; ? = inconclusive; / = not tested or not shown. Calls come from the whole dose curve; as a rule, active = well fitted curve in the direction sought with a large enough effect; inconclusive = small, poorly fitted or top-dose-only effect, or another doubt; inactive = no such curve, though single readings can be large; an effect the other way counts as inactive or inconclusive. Potency is the fitted concentration of half-maximal effect.

SMILES	EPAC2 agonist	EPAC1 ag	EPAC1 antag	USP1 inh	EPAC2 antagonist
CCNc1ccc(Br)cc(C(=O)/C=C/c2ccc(Cl)cc2)c1=O	16.7%	10.2%	11.7%	31.6µM*	-2.4%
CC(NC(=O)c1cc(S(=O)(=O)N2CCOCC2)ccc1N1CCCC1)c1ccc(Cl)c(Cl)c1 (configuration not stated)	6.4%	56.2µM*	7.4%	-22.9%	14.5%
CCOc1ccc(CN(CCc2ccc3c(c2)OCO3)Cc2cc(OC)cc(OC)c2)cc1	/	/	/	-6.4%	/
Cc1cccc(N2C(=O)c3cccc4c(N)ccc(c34)C2=O)c1	100µM*	89.1µM*	292.2%	28.2µM*	276.4%
COc1cc(/C=C(\C#N)C(=O)NCCc2ccccc2)cc(OC)c1O	7.7%	-0.7%	3.2%	-24.1%	3.5%
CCCN(CC(=O)Nc1ccccc1C)C(=O)c1oc2ccc(OCC)cc2c1C	-11.2%	126µM*	-16.5%	-18.3%	-3.1%
Cc1ccc(C)c(NC(=O)Cn2c(SCC(=O)NCc3ccccc3)nc3ccccc32)c1	/	/	/	0.2%	/
COC(=O)CN1C(=O)S/C(=C/c2ccc(N3CCCCC3)o2)C1=O	12.8%	8.7%	11.8%	28.2µM*	144.0%
Cc1nnc(Nc2ccc(S(N)(=O)=O)cc2)c2ccccc12	3.2%	6.3%	2.4%	-27.6%	1.0%
CCN1CC=C2C(C#N)=C(N)C(C#N)(C#N)C(CCc3ccccc3)C2C1 (configuration not stated)	50.1µM*	100µM*	?	22.4µM*	44.7µM*
COc1cc(/C=C(\C#N)C(=O)c2c[nH]c3ccccc23)cc(OC)c1O	17.9%	-0.5%	-21.2%	28.2µM*	-4.7%
CC(=O)N1C=CN(C(C)=O)C(c2cn(C)c3ccccc23)C1c1cn(C)c2ccccc12 (configuration not stated)	9.5%	17.7%	-6.7%	-13.7%	56.2µM*
Cc1cc(C)c2oc(-c3ccc(C)c(NC(=O)/C=C/c4ccco4)c3)nc2c1	/	/	/	-23.5%	/
COc1cccc(Nc2ccccc2C(=O)O)c1	1.9%	8.1%	?	-1.8%	-2.1%
O=C(Cn1ccc(=O)[nH]c1=O)c1ccc([N+](=O)[O-])o1	?	100µM*	7.0%	-26.7%	14.2%
CC(C)CCN1C(=O)c2cccc3c(N)ccc(c23)C1=O	?	70.8µM*	24.6%	?	38.0%
CCOC(=O)CN1C(=O)S/C(=C/c2ccc(N3CCCCC3)o2)C1=O	22.4%	7.8%	16.8%	?	38.4%
Cc1ccc(Cl)cc1NC1=C/C(=N\S(=O)(=O)c2cccs2)c2ccccc2C1=O	4.7%	2.7%	-25.6%	3.16µM*	-3.4%
O=[N+]([O-])c1ccc(NN=Cc2cccc(O)c2)nc1	8.2%	-3.2%	-4.2%	-21.8%	-11.6%
Cc1oc2c(c1C(=O)O)C(=O)c1ccccc1C2=O	4.9%	-19.5%	-3.3%	28.2µM*	2.0%
COc1cccc(NS(=O)(=O)c2ccc3c(c2)C2C=CCC2C(c2ccc(C(=O)O)cc2)N3)c1 (configuration not stated)	-3.9%	-7.3%	50.1µM*	?	3.2%
Cc1cccc(N(Cc2ccccc2)C(=O)CSC(C)C(=O)Nc2cc(C)on2)c1 (configuration not stated)	5.4%	112µM*	-11.6%	-9.7%	-6.9%
O=C1NN(c2ccc(Cl)cc2)C(=O)/C1=C\c1ccc(-c2cccc(C(=O)O)c2)o1	0.3%	2.1%	?	?	-3.4%
COC(=O)c1c(NC(=O)/C=C/c2ccc3c(c2)OCO3)sc(C)c1C	5.8%	2.9%	0.1%	-11.4%	0.6%
CCN1/C(=C/C(C)=O)Sc2ccc(OC)cc21	2.5%	2.3%	9.8%	-13.7%	-0.6%
SMILES	EPAC2 agonist	EPAC1 ag	EPAC1 antag	USP1 inh	EPAC2 antagonist
C=CCOc1c(Br)cc(/C=N/O)cc1OCC	-10.0%	-3.1%	-10.2%	-17.2%	?
Cc1cc(/C=C2\SC(=S)N(Cc3ccco3)C2=O)c(C)n1-c1cccnc1	100µM*	-11.9%	-6.6%	54.7%	51.5%
CCOc1cc(/C=C(\C#N)C(=O)Nc2cccc(C(=O)O)c2)ccc1OCc1ccccc1Cl	-2.5%	8.5%	-22.0%	?	-26.9%
COc1ccc2cc(-c3nc4ccc(C(=O)O)cc4[nH]3)c(=O)oc2c1	/	/	/	-17.1%	/
Cc1c(-n2cc(C(=O)c3cc(F)ccc3O)cc(C#N)c2=O)c(=O)n(-c2ccccc2)n1C	10.0%	17.5%	-21.3%	-20.6%	4.0%
CC(=O)N1N=C(c2cccc([N+](=O)[O-])c2)OC1c1ccc(Br)cc1 (configuration not stated)	10.7%	-2.3%	-8.0%	-19.6%	-4.4%
N#Cc1cc(C(=O)c2ccccc2O)cn(-c2nccs2)c1=O	100µM*	89.1µM*	62.3%	28.2µM*	77.2%
Cc1nc2ccccc2c(=O)n1/N=C/c1ccc(O)c(O)c1O	-3.9%	7.3%	?	-15.6%	3.2%
Cc1cc(/C=C2\SC(=S)NC2=O)cc(C)c1O	1.0%	7.4%	?	-10.4%	15.8µM*
CCc1nnc(NS(=O)(=O)c2ccc(NC(=S)NC(=O)/C=C/c3ccc(F)cc3)cc2)s1	-1.1%	-6.3%	22.4µM*	-12.2%	-2.7%
CCOc1ccc(NC(=O)CCn2c(=O)c3cccn3c3cccnc32)cc1	/	/	/	2.4%	/
Cc1ccccc1-c1cc2c(nn1)-c1ccccc1C2=O	-1.6%	10.3%	-17.9%	31.6µM*	-0.9%
COc1ccccc1CCNC(=O)C(=O)NCC(c1ccco1)S(=O)(=O)c1ccccc1 (configuration not stated)	/	/	/	-22.4%	/
COC(=O)c1ccc([C@H]2Nc3ccc(S(=O)(=O)Nc4ccc(F)cc4)cc3[C@H]3C=CC[C@H]32)cc1	/	/	/	-2.0%	/
O=C(O)c1ccc(NC2=C/C(=N/S(=O)(=O)c3cccs3)c3ccccc3C2=O)cc1	18.3%	-17.6%	50.1µM*	5.01µM*	?
COC(=O)c1[nH]c2cc(C)ccc2c1NC(=O)CN1CCCc2ccccc21	7.94µM*	-10.6%	4.8%	-23.2%	0.0%
Cc1cccc(NC(=O)Cn2c(=O)c3cccn3c3ccccc32)c1C	/	/	/	2.7%	/
Nc1cccc(N2C(=O)c3cccc4c(N)ccc(c34)C2=O)c1	89.1µM*	100µM*	96.7%	28.2µM*	151.9%
CCOC(=O)Cn1c(=O)n(C2CCCCC2)c2nc(-c3ccc(Cl)cc3)nc(C(N)=O)c21	/	/	/	-9.6%	/
Cc1cc(/C=C2\SC(=S)NC2=O)c(C)n1-c1ccc(O)cc1	-4.8%	3.4%	?	-19.3%	?
Oc1ccccc1-c1nc(NCc2ccccc2)c2ccccc2n1	0.3%	-29.8%	?	0.2%	89.1µM*
COc1cc(NS(=O)(=O)c2cnc(N)nc2)cc(OC)c1	/	/	/	-16.5%	/
N#Cc1cc(C(=O)c2cc(F)ccc2O)cn(-c2nccs2)c1=O	112µM*	?	35.7%	25.1µM*	76.2%
O=C(COc1ccccc1[N+](=O)[O-])N1CCC(c2nc3ccccc3o2)CC1	/	/	/	-6.4%	/
Cc1ccc(N(CC(=O)N2CCN(c3cc(C)ccc3C)CC2)S(=O)(=O)c2c(C)nn(C)c2C)cc1	/	/	/	-16.5%	/
